According to PubChem BioAssay AID430 (Sanford-Burnham Center for Chemical Genomics, 2006):
Hit rate of the full screen: of about 63,000 compounds, about 1,100 (1.7%) were called active. Rule as the data show it: active = cytotoxicity above about 50%; inactive = the rest. The list comes from a sample in which actives are over-represented; it also holds similar structures and randomly drawn compounds. Potency and affinity values are given separately.

Experiment: cytotoxicity in HPDE-C7 cells, cell-based, fluorescence, HTS (AID 430);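 also: cells exposed to compound for 48 hours before viability readout; 0% = vehicle and 100% = reference cytotoxic drug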
Settings: HPDE-C7 pancreatic duct cells viability, at 10 µM, stronger effect = higher value

Compound	cytotoxicity
Fc1ccc2[nH]c3c(N4CCN(Cc5ccc6c(c5)OCO6)CC4)ncnc3c2c1	89.3% (active)
CCN(CC)C(c1ccc(C)cc1)c1nnnn1C1CCCCC1 (stereo unspecified)	-25.4% (inactive)
COCCn1c(C(C)C)nc2oc3ccccc3c(=O)c2c1=O	-9.4% (inactive)
COc1ccc(N2CCN(c3nc4c(c(=O)[nH]c(=O)n4C)n3CCCc3ccccc3)CC2)cc1	-7.6% (inactive)
COC(=O)c1ccc(-c2nc3ccccc3o2)cc1	-9.2% (inactive)
Cc1cc(N2C(=O)C(=O)/C(=C(/O)c3ccc(F)cc3)C2c2ccc(Cl)cc2)no1 (stereo unspecified)	34.6% (inactive)
CCOC(=O)c1sc(NC(=O)CSc2nc3c(cc2C#N)CCC3)c(C#N)c1C	4.5% (inactive)
COc1ccc(OC)c(C(c2nnnn2CC2CCCO2)N2CCN(C3CCCC3)CC2)c1 (stereo unspecified)	-10.4% (inactive)
CC(=O)N1CCc2cc(S(=O)(=O)CCC(=O)N3CCN(C(=O)c4ccco4)CC3)ccc21	1.6% (inactive)
CC(C)C(=O)Nc1ccc(NC(=O)c2ccco2)cn1	-9.5% (inactive)
CN(C)CCCNC(=O)Cc1ccc(Br)cc1	-3.8% (inactive)
COc1ccccc1CN1C(=O)[C@@H]2C(CCC(N)=O)NC3(C(=O)Nc4c3ccc(Cl)c4C)[C@@H]2C1=O (stereo partly specified)	-5.3% (inactive)
COc1ccc(-c2cc(C(=O)N3CCN(c4ccccn4)CC3)c3ccccc3n2)cc1	32% (inactive)
Cc1occc1C(=O)Nc1cccc(C(=O)NCc2ccccc2)c1	-18% (inactive)
CCOC(=O)c1c(C)c(C(=O)Nc2ccc(N(C)C)cc2)c(C)n1CC	54.2% (active)
CC(C)C[C@H](NC(=O)OC(C)(C)C)c1nnc(SCc2cccc(F)c2)o1	-12% (inactive)
N#Cc1nc(Cc2ccccc2)oc1NCc1cccnc1	-12.4% (inactive)
COc1ccccc1CNC(=O)c1cc2c(=O)n(C)c3ccccc3c2n1C	15.2% (inactive)
CC(C)C(c1nnnn1CC1CCCO1)N1CCN(Cc2ccc3c(c2)OCO3)CC1 (stereo unspecified)	-3.2% (inactive)
Cc1c(NC(=O)c2ccc3c(c2)OCO3)cccc1-c1nc2ccccc2o1	-9.8% (inactive)
COC(=O)c1cc2occc2n1CC(=O)Nc1ccc(OC)c(OC)c1	-0.3% (inactive)
Cc1ccc(-n2nnc3c(=O)n(Cc4ccccc4C)cnc32)cc1	0.5% (inactive)
N#C/C(C(=O)Oc1ccccc1)=C1\C=CC=CN1	1.2% (inactive)
CCOc1ccc(NS(=O)(=O)c2cc(Cl)ccc2OC)cc1	-8.2% (inactive)
CCOc1ccc(-c2cc(C(=O)N3CCN(c4ccccn4)CC3)c3ccccc3n2)cc1	56.9% (active)
COc1ccc(S(=O)(=O)NCCSc2ccc(C)cc2)cc1OC	12.8% (inactive)

Compound	cytotoxicity
CCN1C(=O)c2cccc3c(NC(=O)c4cccc(N5C(=O)CCC5=O)c4)ccc1c23	-19.8% (inactive)
CCN(CC)c1ccc2c(c1)OC(N)=C(C#N)C2c1cccnc1 (stereo unspecified)	64.4% (active)
COc1ccc(S(=O)(=O)Cc2ccc(C(=O)N3CCN(c4ccccc4F)CC3)o2)cc1	-21.7% (inactive)
CCCn1c(SCC(=O)Nc2c(CC)cccc2CC)nnc1C(C)C	-2.4% (inactive)
Cc1c(C(=O)OC(C)C)[nH]c2c1C(=O)CC(C)(C)C2	-0.2% (inactive)
COc1ccc(N2CCN(C(=O)CSc3ccccc3N)CC2)cc1	-6.2% (inactive)
CCNc1ccc(C(=O)OCC)cc1NC(=O)c1cccc(N(C)C)c1	54.6% (active)
COC(=O)Cc1cc(=O)n2[nH]c(C)nc2n1	-15.9% (inactive)
CCc1ccc(-c2nc(CN3CCC(C(=O)N4CCN(c5ccccc5)CC4)CC3)c(C)o2)cc1	66% (active)
COc1ccc(C(NC(=O)c2ccco2)c2ccc(OC)c(OC)c2)cc1OC	-8.3% (inactive)
CCOC(=O)c1c(C2COc3ccccc3O2)csc1N (stereo unspecified)	-2.8% (inactive)
COc1ccc(-n2c(Cc3cccn3C)nnc2SCC(=O)NC2CCCC2)cc1	-16% (inactive)
CCOC(=O)N1CCN(c2ccc(C(=O)c3ccccc3)cc2F)CC1	7% (inactive)
O=S(=O)(Nc1nc2ccccc2nc1NCc1ccco1)c1ccc(Cl)cc1	18.1% (inactive)
O=C(Nc1cccc(Cl)c1N1CCCC1)c1ccc(Br)o1	75% (active)
Cc1ccc(C(=O)C2=C(O)C(=O)N(c3ncccn3)C2c2ccc(Cl)cc2)o1 (stereo unspecified)	68.3% (active)
C=C(C)COc1ccc2c3c(c(=O)oc2c1OCC(=C)C)CCC3	11.5% (inactive)
CCOC(=O)C1CCCN(c2c(NCC3CCCO3)c(=O)c2=O)C1 (stereo unspecified)	-11.3% (inactive)
COc1ccc(-c2nc(N)ncc2-c2csc(C)n2)c(O)c1	-25% (inactive)
CC(NC(=O)Cn1cnc2c1c(=O)n(C)c(=O)n2C)c1ccccc1 (stereo unspecified)	-1.6% (inactive)
O=C(c1cc2sccc2n1Cc1ccccc1)N1CCc2ccccc21	9.3% (inactive)
Cc1ccc(NC(=O)CSC2=C(C#N)C(c3ccco3)C3=C(CC(C)(C)CC3=O)N2)cc1 (stereo unspecified)	57.2% (active)
O=C(OCc1cc(-c2ccccc2)no1)c1ccc2ccccc2n1	-17.4% (inactive)
Cn1cc(Cl)c(C(=O)N2CCN(c3ncccn3)CC2)n1	3.1% (inactive)
CCCSc1nnc2n(Cc3ccccc3)c(=O)c3c4c(sc3n12)CCC4	52.7% (active)
O=c1cc(-c2ccccc2)[nH]n1-c1nc2ccccc2s1	61.9% (active)

Compound	cytotoxicity
O=C(Cc1ccc(Cl)cc1)Nc1ccc(N2CCN(C(=O)c3ccco3)CC2)c(Cl)c1	19.6% (inactive)
Cc1ccc(/C(O)=C2/C(=O)C(=O)N(Cc3cccnc3)C2c2ccccn2)cc1 (stereo unspecified)	10.4% (inactive)
C=CS(=O)(=O)c1ccc(Oc2ccc(S(=O)(=O)C=C)cc2)cc1	93.9% (active)
Cc1cccc2cc(COC(=O)c3cccnc3)c(=O)[nH]c12	8.9% (inactive)
Cc1cccc(-c2nnc(NC(=O)c3ccc(Cl)cc3)o2)c1	79.5% (active)
CCOc1ccc(C(=O)NCC2CCCO2)cc1 (stereo unspecified)	1.4% (inactive)
CCCNC(=O)c1cc(-c2ccco2)on1	-2.4% (inactive)
Cc1cc(C)cc(N2CCCn3c2nc2c3c(=O)n(CC(=O)OCc3ccccc3)c(=O)n2C)c1	26.4% (inactive)
COC(=O)CSC1=C(C#N)C(c2ccccc2)CC(=O)N1 (stereo unspecified)	-10% (inactive)
Cc1ccc(C2c3c(-c4ccccc4O)n[nH]c3C(=O)N2Cc2ccncc2)cc1 (stereo unspecified)	-3.9% (inactive)
CCOC(=O)c1c(C)oc2c1cc(O)c1ccccc12	15.4% (inactive)
COc1ccc2c(c1)[nH]c1c(=O)n(CCN3CCCC3)cnc12	-19.4% (inactive)
O=C(c1ccco1)N1CCN(Cc2ccc(Cl)cc2)CC1	-3.7% (inactive)
Cc1onc(-c2ccccc2Cl)c1C(=O)N1CCN=C1SCc1cccnc1	-11.9% (inactive)
Cc1nnc(SCc2cc(=O)[nH]c(Nc3nc(C)c4ccccc4n3)n2)s1	-0.8% (inactive)
CC1CCCCC1NC(=O)C1CCN(S(=O)(=O)c2ccc3c(c2)CCC(=O)N3)CC1 (stereo unspecified)	-18.5% (inactive)
O=C(O)CC1C(=O)NCCN1C/C=C/c1ccccc1 (stereo unspecified)	-5.3% (inactive)
Cc1ccc(-c2cc(C(=O)N3CCOCC3)c3ccccc3n2)cc1	-8.5% (inactive)
Cc1c(C(=O)Nn2cnnc2)oc2ccccc12	-26.6% (inactive)
CSc1nc(N)nc(SCC(=O)OC(C)C)c1C#N	-1.7% (inactive)
CC1C(=O)CCC1(C(=O)O)c1ccccc1 (stereo unspecified)	9.4% (inactive)
CC(C)Cn1c(N)c(C(=O)NCCN2CCOCC2)c2nc3ccccc3nc21	-16.3% (inactive)
COc1ccc(CN(C(=O)c2ccccc2OC)C2CCS(=O)(=O)C2)cc1 (stereo unspecified)	-0.4% (inactive)
CCCc1nnc(NC(=O)c2cccc(OC)c2)s1	-16.1% (inactive)
Cc1ccc(OCCn2c(C)c(/C=N/n3cnnc3)c3ccccc32)cc1	41% (inactive)
CCCC(=O)Nc1sc2c(c1C#N)CCCC2	2.6% (inactive)

Compound	cytotoxicity
CCN1CCN(C(=O)c2nn(-c3ccc(OC)cc3)c(=O)c3c2c2ccccc2n3C)CC1	-10.7% (inactive)
O=C(O)CSc1ncn[nH]1	1% (inactive)
CC(=O)Nc1cnc2ccccc2n1	-6.4% (inactive)
CCc1nc(Nc2ccncc2)c2oc3ccccc3c2n1	67.4% (active)
O=C(Nc1ccc2snnc2c1)N1CCN(c2ccccc2)CC1	-24.9% (inactive)
Cc1cc(N2C(=O)C(=O)/C(=C(/O)c3ccc(F)cc3)C2c2cccc(Br)c2)no1 (stereo unspecified)	71.5% (active)
COc1ccc(CCNC(=O)CN2C(=O)c3ccccc3S2(=O)=O)cc1OC	0.7% (inactive)
CCOC(=O)CCc1nn(C)c(=O)c2ccccc12	-11.1% (inactive)
Oc1ccccc1-c1nnc(COc2ccc(Cl)cc2Cl)o1	35.9% (inactive)
Cc1ccc(C2CC(=O)NC(SCc3ccccc3)=C2C#N)o1 (stereo unspecified)	10.6% (inactive)
CCOc1cccc(-n2nnnc2-c2ccc(OC)cc2)c1	56.8% (active)
O=C(O)C1CCC(CNCc2cccnc2)CC1 (stereo unspecified)	-8.3% (inactive)
Cc1ccc(C2C(C#N)=C(N)Oc3nc(-c4ccccc4)[nH]c32)o1 (stereo unspecified)	-2.4% (inactive)
CCN(CC)CCNC(=O)c1ccc2c(c1)ncn2C1CCCCC1	0.5% (inactive)
O=C(Cc1cccs1)Nc1nc2ccccc2s1	0.1% (inactive)
COc1ccc(OC)c2sc(NC(=O)CCS(=O)(=O)c3ccccc3)nc12	-0.4% (inactive)
COc1cccc(Oc2cnc(N)nc2-c2ccc(OC)cc2O)c1	52% (active)
Cc1ccc(S(=O)(=O)Nc2ccc3c(c2)nc2n3CCN(Cc3ccccc3)C2)cc1	10.2% (inactive)
Cc1cc(-c2csc(NC(=O)c3ccc(=O)n(C)n3)n2)c(C)n1CC1CCCO1 (stereo unspecified)	-8.1% (inactive)
O=C(NCCCO)c1nc2ccccc2s1	5.3% (inactive)
COC(=O)c1[nH]c2c(c1C)C(=O)CC(c1ccccc1)C2 (stereo unspecified)	45.6% (inactive)
Cc1ccc(NC(=O)Cn2c(=O)n(Cc3ccco3)c(=N)c3c4c(sc32)COC(C)(C)C4)cc1	24.6% (inactive)
CN(C)CCCN1c2ccccc2CCc2ccc(Cl)cc21	31.8% (inactive)
